# Measured values from PubChem BioAssay (NCI).
# Values joined by “and” are separate entries in the source; they are usually repeats but may differ in a detail not shown here. Equal values may be shown once. About 83,000 compounds went through this panel and 20% of them were active in at least one assay; those are over-represented in the sample as a whole.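 Assay: single dose, 48 h. Readout: percent growth (0 = no net growth; negative = cell death). Active: <10.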 Values without a mark were called inactive. Active and inactive are the calls of the source.
# Test system: MDA-MB-231 breast
# Experiment: NCI-60 one-dose screen, 48 h (100 = growth as untreated, 0 = no growth, -100 = all killed)
# Settings: 10 µM unless noted
row,Structure (SMILES),growth
1,Cc1c(C(C)(C)O)cn2ncnc(Oc3ccc(NC(=O)Nc4ccc(Cl)c(C(F)(F)F)c4)cc3)c12,32.2%
2,Cc1ccc(C(=O)N(CCCN)[C@@H](c2nc3cc(Cl)ccc3c(=O)n2Cc2ccccc2)C(C)C)cc1,-75.7% (active)
3,O=c1ccc2nc(-c3ccccn3)nn(-c3ccccc3)c-2c1,68.4%
4,COc1ccc(-c2ccc(-c3ccc(C(=N)N)cn3)o2)cc1Cl,4.25% (active)
5,Cc1ccc(Nc2nc(-c3cc(O)c(C)c(C)c3O)cs2)cc1,104%
6,COC(=O)/C=C1/SC(N2N=C(c3cccs3)CC2c2ccc(F)cc2)=NC1=O (stereo not drawn),35%
7,COC(=O)c1[nH]nc(OC)c1C1(C(C#N)c2nc3ccccc3s2)CCCc2ccccc21 (stereo not drawn),79.9%
8,CCOC(=O)c1c(-c2ccc(C)cc2)c(C#N)c(=O)n(-c2cccc(C(F)(F)F)c2)c1N,97.9%
9,COc1cc2nc3cc([N+](=O)[O-])ccc3c(NCCNCC(C)(C)O)c2cc1OC,-28.5% (active)
10,Cc1ccc(C(=O)Nc2ccc(CN3CCN(C)CC3)c(C(F)(F)F)c2)cc1C#Cc1cnc(N)cc1C#N,-67% (active)
11,OCCN1CCN(CC/C=C2\c3ccccc3Sc3ccc(Cl)cc32)CC1,29.3% and 44.8%
12,CCCCCCNC(=O)Oc1ccc(/C(=C(/CC)Cc2ccccc2)c2ccc(OCCCN(C)C)cc2)cc1,67.5%
13,O=c1cc(N/N=C/c2ccc(F)cc2)c2cc(Cl)ccc2[nH]1,94.4%
